Test results from PubChem BioAssay.
Active and inactive are the calls of the source. Unless noted, how the calls were made is not given here.

How the values were obtained:
[1] = anti-His antibody binders, primary screen, artefact control for SMM control protein annotation, biochemical, small-molecule microarray, 635 nm fluorescence (AID 1128); conditions: anti-His Alexa647 antibody binding, higher = more signal;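 further: score merges feature fluorescence with signal-to-noise for each printed compound spot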
[2] = system: Human papillomavirus type 1a E7 protein (residues 1-88); experiment: HPV1a E7 small-molecule binders, primary screen, biochemical, small-molecule microarray, residues 1-88, 635 nm (AID 1129); conditions: small-molecule microarray binding, fluorescence 635 nm; higher = more signal
[3] = target: Focal adhesion kinase 1 (Homo sapiens) (UniProt Q05397); experiment: small-molecule microarray binders of FAK, primary screen, biochemical, 635/667 nm fluorescence, BSA, DTT (AID 1130); conditions: PTK2 binding, 635 nm fluorescence, higher = more signal;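 further: composite of spot emission at 667 nm and signal to noise over triplicate slides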
[4] = system: Fibrinogen (Alexa647-labelled); experiment: fibrinogen binders on compound microarrays, profiling panel, artefact control for SMM control-protein annotation, biochemical, small-molecule microarray, 635/667 nm fluorescence (AID 1131); conditions: fibrinogen-A647 binding fluorescence, higher = more signal;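 further: z-score merges 667 nm fluorescence with per-spot signal-to-noise over triplicate slides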
[5] = target: Follistatin (Homo sapiens) (UniProt P19883); experiment: follistatin binders on small-molecule microarrays, primary screen, biochemical, small-molecule microarray, 635/667 nm fluorescence (AID 1132); conditions: FST binding, 635 nm fluorescence, higher = more signal
[6] = target: Fibroblast growth factor 2 (Homo sapiens) (UniProt P09038); experiment: FGF2 binders on small-molecule microarrays, primary screen, biochemical, small-molecule microarray, 635/667 nm fluorescence (AID 1133); conditions: small-molecule microarray binding, FGF2, fluorescence 635/667; higher = more signal
[7] = mitochondrial membrane potential change in A549 cells, profiling panel, cell-based, JC-1 fluorescence, basal, 24 h, 100 nL (AID 1138); conditions: higher = more signal;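 further: A549 lung adenocarcinoma cells under basal conditions with no added stimulus; test concentration not given here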
Lefty1 = Lefty1 binders on small-molecule microarrays, primary screen, biochemical, small-molecule microarray, 635/667 nm fluorescence (AID 1139); conditions: small-molecule microarray binding, fluorescence 635/667; higher = more signal
[8] = system: wheat germ agglutinin (Triticum aestivum), Alexa647-labelled; experiment: wheat germ agglutinin binders on compound microarrays, profiling panel, artefact control for SMM control-protein annotation, biochemical, small-molecule microarray, 635/667 nm fluorescence (AID 1140); conditions: WGA-A647 binding, 635 nm fluorescence, higher = more signal;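 further: score merges 667 nm feature emission with signal to noise over triplicate slides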
[9] = target: Luciferin 4-monooxygenase (Photinus pyralis) (UniProt P08659); experiment: firefly luciferase enzyme inhibitors, primary screen, biochemical, luminescence, purified enzyme, 2006 set (AID 1141); conditions: SteadyGlo luminescence, 30 min, higher = more signal, called active from +8 up or from −8 down;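 further: cell-free assay with purified firefly luciferase at 100 ng per well in PBS; test concentration not given here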
[10] = system: Wnt5a (protein binding on small-molecule microarray); experiment: Wnt5a binders on small-molecule microarray, primary screen, biophysical, 635/667 nm fluorescence (AID 1142); conditions: 635 nm fluorescence, higher = more signal;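 further: fluorescence read at 667 nm with signal to noise per printed feature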
[11] = cell viability in Huh7 cells, primary screen, cytotoxicity control for HCV replication inhibitor project, CellTiter-Glo luminescence, basal, 48 h (AID 1143); conditions: Huh7 HCV replicon, higher = more signal, called active from +8 up or from −8 down;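 further: Huh7 hepatoma cells carrying a hepatitis C replication reporter with no stimulus; test concentration not given here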
[12] = P. aeruginosa biofilm formation inhibitors, primary screen, PAO1 strain, BacTiter-Glo luminescence, LB-PBS (AID 1144); conditions: 12 h, higher = more signal
[13] = CREB reporter modulators without forskolin, primary screen, cell-based, PC12, CRE-LacZ reporter, unstimulated (AID 1145); conditions: no forskolin, luminescence, 4.5 h, higher = more signal, called active from +8 up or from −8 down
[14] = CREB reporter modulators under forskolin, primary screen, cell-based, PC12, CRE-LacZ reporter, forskolin-stimulated (AID 1146); conditions: luminescence, 4.5 h, higher = more signal, called active from +8 up or from −8 down;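 further: PC12 cells with 6xCRE LacZ reporter stimulated by forskolin 10 µM; beta-galactosidase reporter signal reflecting CREB driven transcription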
[15] = target: Streptavidin (Streptomyces avidinii) (UniProt P22629); experiment: streptavidin binders on small-molecule microarray, primary screen, artefact control for SMM compound annotation, biophysical, 635/667 nm fluorescence (AID 1147); conditions: streptavidin binding, higher = more signal;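 further: signal reflects streptavidin binding to arrayed compounds as a control protein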
[16] = small-molecule binders of probe aInhba, primary screen, biochemical, small-molecule microarray, 635/667 nm fluorescence (AID 1148); conditions: higher = more signal;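 further: score merges 667nm spot fluorescence with signal-to-noise for antibody binding to printed compounds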
Torsin-1A (Homo sapiens) [17] = target: Torsin-1A (Homo sapiens) (UniProt O14656); experiment: torsin A binders from cell lysate, primary screen, small-molecule microarray, wild-type, 635/667 nm (AID 1149); conditions: COS7 hTOR1A-WT lysate, 635 nm fluorescence, higher = more signal
Torsin-1A (Homo sapiens) [18] = target: Torsin-1A (Homo sapiens) (UniProt O14656); experiment: small-molecule binders of mutant TOR1A in lysate, primary screen, cell lysate, small-molecule microarray, COS7 lysate, 635/667 nm fluorescence (AID 1150); conditions: COS7 hTOR1A mutant lysate, 635 nm fluorescence, higher = more signal;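 further: score pools 667 nm emission and signal to noise measuring lysate protein binding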
[19] = system: Sonic hedgehog protein (Shh); experiment: small-molecule binders of Shh protein, primary screen, biochemical, small-molecule microarray, 635/667 nm fluorescence (AID 1151); conditions: small-molecule microarray binding, 635 nm fluorescence; higher = more signal;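 further: Shh protein binding to compounds spotted on small-molecule microarray slides; score combines spot fluorescence intensity with signal-to-noise across triplicate slides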

Chain of Follistatin (Homo sapiens) (P19883 whole entry, looked up): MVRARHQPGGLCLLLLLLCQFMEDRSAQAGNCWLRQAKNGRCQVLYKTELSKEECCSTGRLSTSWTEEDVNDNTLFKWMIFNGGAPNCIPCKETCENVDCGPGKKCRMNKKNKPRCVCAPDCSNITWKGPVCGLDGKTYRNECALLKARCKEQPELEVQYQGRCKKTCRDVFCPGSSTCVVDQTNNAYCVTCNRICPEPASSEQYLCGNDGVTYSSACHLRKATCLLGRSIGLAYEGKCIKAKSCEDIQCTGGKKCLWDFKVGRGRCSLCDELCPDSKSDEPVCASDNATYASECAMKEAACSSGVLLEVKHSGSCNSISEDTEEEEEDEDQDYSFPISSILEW
Chain of Torsin-1A (Homo sapiens) (O14656 whole entry, looked up): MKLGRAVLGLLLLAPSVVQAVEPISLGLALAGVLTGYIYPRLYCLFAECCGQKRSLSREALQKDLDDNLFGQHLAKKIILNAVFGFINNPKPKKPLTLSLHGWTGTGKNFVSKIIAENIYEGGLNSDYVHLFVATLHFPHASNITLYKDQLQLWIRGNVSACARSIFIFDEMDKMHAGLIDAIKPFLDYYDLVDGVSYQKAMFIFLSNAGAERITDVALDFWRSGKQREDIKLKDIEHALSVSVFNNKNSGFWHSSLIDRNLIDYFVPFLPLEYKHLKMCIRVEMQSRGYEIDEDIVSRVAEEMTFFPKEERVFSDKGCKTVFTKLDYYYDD
Chain of Streptavidin (Streptomyces avidinii) (P22629 whole entry, looked up): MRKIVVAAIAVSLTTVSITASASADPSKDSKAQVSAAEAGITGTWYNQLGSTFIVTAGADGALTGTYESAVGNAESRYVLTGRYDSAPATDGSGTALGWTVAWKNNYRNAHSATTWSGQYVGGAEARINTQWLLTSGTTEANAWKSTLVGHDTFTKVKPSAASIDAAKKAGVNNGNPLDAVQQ
Chain of Luciferin 4-monooxygenase (Photinus pyralis) (P08659 whole entry, looked up): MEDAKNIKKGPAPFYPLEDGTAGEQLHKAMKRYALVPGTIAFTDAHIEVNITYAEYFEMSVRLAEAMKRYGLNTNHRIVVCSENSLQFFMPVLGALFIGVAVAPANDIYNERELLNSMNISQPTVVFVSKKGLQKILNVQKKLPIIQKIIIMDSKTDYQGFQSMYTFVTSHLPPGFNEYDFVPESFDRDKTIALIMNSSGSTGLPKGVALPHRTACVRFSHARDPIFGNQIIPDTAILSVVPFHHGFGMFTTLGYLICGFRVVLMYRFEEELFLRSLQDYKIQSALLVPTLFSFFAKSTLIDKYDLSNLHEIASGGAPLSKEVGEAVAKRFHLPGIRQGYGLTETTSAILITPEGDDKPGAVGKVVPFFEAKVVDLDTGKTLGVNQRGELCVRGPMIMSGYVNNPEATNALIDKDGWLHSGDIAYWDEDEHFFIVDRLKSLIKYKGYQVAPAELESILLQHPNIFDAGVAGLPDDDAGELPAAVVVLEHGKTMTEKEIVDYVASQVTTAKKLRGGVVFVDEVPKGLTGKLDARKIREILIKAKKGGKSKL
Chain of Focal adhesion kinase 1 (Homo sapiens) (Q05397 whole entry, looked up): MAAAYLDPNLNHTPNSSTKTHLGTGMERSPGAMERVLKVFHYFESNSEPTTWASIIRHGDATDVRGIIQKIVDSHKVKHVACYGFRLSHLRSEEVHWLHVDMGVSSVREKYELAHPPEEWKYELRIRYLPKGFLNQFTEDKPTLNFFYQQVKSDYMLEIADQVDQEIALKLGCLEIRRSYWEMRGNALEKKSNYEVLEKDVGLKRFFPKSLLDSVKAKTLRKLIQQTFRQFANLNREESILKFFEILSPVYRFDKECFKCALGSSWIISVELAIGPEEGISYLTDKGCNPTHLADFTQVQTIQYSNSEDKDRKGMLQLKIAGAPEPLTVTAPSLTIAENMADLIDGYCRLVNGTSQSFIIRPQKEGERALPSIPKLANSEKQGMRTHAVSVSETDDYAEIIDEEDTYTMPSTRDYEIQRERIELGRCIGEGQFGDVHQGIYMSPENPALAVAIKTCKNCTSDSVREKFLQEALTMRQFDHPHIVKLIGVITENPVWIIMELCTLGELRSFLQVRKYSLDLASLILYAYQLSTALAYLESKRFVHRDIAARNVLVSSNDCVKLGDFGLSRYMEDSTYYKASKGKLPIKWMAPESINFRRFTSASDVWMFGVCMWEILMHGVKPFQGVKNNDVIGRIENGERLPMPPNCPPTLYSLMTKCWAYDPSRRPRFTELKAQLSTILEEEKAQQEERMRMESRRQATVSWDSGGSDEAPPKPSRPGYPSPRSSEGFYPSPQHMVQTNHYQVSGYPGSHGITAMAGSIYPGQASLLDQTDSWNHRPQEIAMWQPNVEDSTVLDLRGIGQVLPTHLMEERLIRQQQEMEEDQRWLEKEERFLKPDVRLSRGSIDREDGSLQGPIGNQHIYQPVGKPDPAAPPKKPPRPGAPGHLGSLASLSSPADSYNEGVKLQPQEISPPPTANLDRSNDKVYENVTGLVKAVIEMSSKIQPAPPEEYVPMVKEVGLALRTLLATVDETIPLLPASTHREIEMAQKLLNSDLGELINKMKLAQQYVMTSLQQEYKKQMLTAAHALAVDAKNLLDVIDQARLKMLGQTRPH
Chain of Fibroblast growth factor 2 (Homo sapiens) (P09038 whole entry, looked up): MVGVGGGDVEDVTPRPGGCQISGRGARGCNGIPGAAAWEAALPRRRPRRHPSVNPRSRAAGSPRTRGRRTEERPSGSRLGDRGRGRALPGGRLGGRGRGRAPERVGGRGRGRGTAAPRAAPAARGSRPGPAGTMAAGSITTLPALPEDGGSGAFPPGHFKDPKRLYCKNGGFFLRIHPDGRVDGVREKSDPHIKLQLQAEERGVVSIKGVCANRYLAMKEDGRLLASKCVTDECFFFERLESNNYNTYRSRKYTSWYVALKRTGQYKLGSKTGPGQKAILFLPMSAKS

| Structure (SMILES) | composite z-score [1] | composite z-score [2] | composite z-score [3] | composite z-score [4] | composite z-score [5] | composite z-score [6] | z-score [7] | composite z-score (Lefty1) | composite z-score [8] | z-score [9] | composite z-score [10] | z-score [11] | z-score [12] | z-score [13] | z-score [14] | composite z-score [15] | composite z-score [16] | composite z-score (Torsin-1A (Homo sapiens) [17]) | composite z-score (Torsin-1A (Homo sapiens) [18]) | composite z-score [19] |
| --- | --- | --- | --- | --- | --- | --- | --- | --- | --- | --- | --- | --- | --- | --- | --- | --- | --- | --- | --- | --- |
| COc1ccc([Si](C)(C)[C@@H]2[C@@H](CC(=O)N(CCO)Cc3ccccc3)O[C@]3(C(=O)N(Cc4ccc(N5CCC5=O)cc4)c4ccccc43)[C@H]2C)cc1 | 1.28 | -0.324 | -0.162 | -0.263 | 0.818 | 0.988 | 0.445 | 0.565 | 0.431 | 0.295 (inactive) | -0.0009 | -5.9 (inactive) | -0.259 (inactive) | 5.16 (inactive) | 0.0245 (inactive) | -0.301 | -0.318 | -0.0822 | 0.134 | 0.7 |
| CN(C)CCCCNC(=O)[C@H]1C[C@H]2C(=O)N[C@@H](Cc3ccccc3)C(=O)N2[C@H]1c1cccc(OCCO)c1 | 0.807 | -0.562 | -0.0598 | -0.205 | 1.21 | 0.694 | -0.0938 | 0.365 | -0.0282 | 0.801 (inactive) | -0.113 | -0.307 (inactive) | -0.584 (inactive) | -1.07 (inactive) | -1.16 (inactive) | -0.203 | -0.128 | -0.163 | 0.59 | 0.878 |
| C=C(COC)C(=O)CC[C@@H](OC(C)=O)c1ccc(OCCO)cc1 | 0.476 | -0.358 | -0.822 | -0.467 | 1.25 | 0.945 | -0.576 | 0.843 | 0.774 | -1.73 (inactive) | 0.284 | -0.354 (inactive) | -0.176 (inactive) | 0.625 (inactive) | 8.41 (active) | -0.0368 | -0.0523 | 1.82 | -0.241 | 1.64 |
| COCC(=C=CC[C@@H](O)c1ccc(OCCO)cc1)C[C@@H](O)COCc1ccccc1 | 1.29 | 0.893 | 0.106 | -0.262 | 1.34 | 1.41 | 0.974 | 1.01 | 0.904 | -1.7 (inactive) | 1.05 | -0.959 (inactive) | -0.498 (inactive) | 10.3 (active) | -0.487 (inactive) | -0.223 | 0.0345 | 0.681 | 1.43 | 1.54 |
